# From PubChem
# An excerpt weighted towards active compounds, which were near 2.9% of everything screened.
# S2 tox: reduces viability in counter-screen for ATXN expression inhibitors. 400,000 compounds, 0.49% hits. Potency, µM (titrated, usually from 56.7 µM), actives largely listed as cytotoxic. S2 cells (HEK-293 line with an ATXN2-luciferase reporter) viability, CellTiter-Fluor protease fluorescence, 24 h; note: nearly all actives have a fitted effect of over 40% in size
# Nrf2 activator: activates Nrf2 signaling | AREc32 ARE-luciferase reporter (MCF7-derived line), luminescence, 24 h | Potency, µM (titrated, usually from 46.1 µM), for inactives: at the top dose activation, actives largely listed as activators | 410,000 compounds, 0.31% hits | AID 624171; note: % of control where 0% means no effect; nearly all actives have a fitted effect of over 65% in size
#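 Each well held 1000 AREc32 cells, which were incubated with compound for 24 hr at 37 deg C after overnight attachment, and ARE reporter activity was quantified by firefly luciferase luminescence.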
# A549 viability: kills or reduces viability of A549 cells in Nrf2 counter-screen | 390,000 compounds, 0.16% hits | Potency, µM (doses to about 46 µM), for the others: top-dose activity change, negative = cytotoxicity, most hits filed as inhibitors | A549 ARE-Fluc cells, CellTiter-Fluor viability, 18-24 h; note: % is set by controls: 0 for no effect and ±100 for the full control effect
#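 Cytotoxicity counterscreen: CellTiter-Fluor fluorescence was measured in A549 ARE_Fluc cells after 18-24 h of compound exposure in a concentration series. The subsequent BugLite luminescent read reports ARE-luciferase activity.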
# ATXN2 expr inh: reduces ATXN2 reporter expression in HEK-293 cells; Potency, µM (highest dose often 57 µM), for the others: at the highest dose activity change, negative = inhibition, usual class: inhibitors; HEK-293 ATXN2-luciferase reporter, luminescence, 24 h; AID 1745845; 360,000 compounds, 0.72% hits; note: % is set by controls: 0 for no effect and ±100 for the full control effect; nearly all actives have a fitted effect of over 55% in size
#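 ATXN2-luciferase reporter cells (luciferase flanked by upstream and downstream ATXN2 gene portions) were treated 24 h at 37 °C with compounds at up to 57 uM. SteadyGlo luminescence gave expression; GF-AFC fluorescence gave viability.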
# Nrf2 block: inhibitors of Nrf2 signaling; A549 ARE-Fluc reporter, luciferase luminescence, 18-24 h; Potency, µM (titrated, usually from 46 µM), without a hit: at the highest dose activity change, negative = inhibition, actives largely listed as inhibitors; 360,000 compounds, 2.1% hits; note: % is set by controls: 0 for no effect and ±100 for the full control effect; nearly all actives have a fitted effect of over 60% in size
#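 Cells were seeded and rested 2 h, then exposed to compounds for 18-24 h. CellTiter-Fluor was read first as a viability measure. BugLite was added 15 min before the final luminescent read of ARE-luciferase activity in A549 cells.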
# An asterisk follows results filed as active; i = inactive; ? = inconclusive; . = not tested or not shown; ! = a repeat was not active; [ ] = another dose, or the depositor's remark. Calls come from the whole dose curve; as a rule, active = well fitted curve in the direction sought with a large enough effect; inconclusive = small, poorly fitted or top-dose-only effect, or another doubt; inactive = no such curve, though single readings can be large; an effect the other way counts as inactive or inconclusive. Potency is the fitted concentration of half-maximal effect.
SMILES,S2 tox,Nrf2 activator,A549 viability,ATXN2 expr inh,Nrf2 block
Cc1nn(C)c(Cl)c1NC(=O)OCc1ccc(Cl)cc1Cl,?,-0.1%,0.6%,-17.4%,16.4µM*
Cc1cccc(S(=O)(=O)NC2CCN(C#N)C2)c1 (stereo unspecified),.,.,-0.8%,.,-6.2%
Cn1nnnc1Sc1ncnc2scc(-c3cccc(C(F)(F)F)c3)c12,15.8µM*,?,?,14.1µM*,?
COc1ccc(-c2nc3ccc(C)cn3c2CC(C)(C)C)cc1OC,.,7.1%,.,28.2µM*,.
CC(C)n1cnc2c(NCc3ccccc3)cc(N[C@H](C)CO)cc21,0.891µM*,-3.2%,23.1µM*,1.12µM*,?
COc1cccc(-c2c(C#N)c(N)nc3c2c(C)nn3-c2ccccc2)c1O,i,4.2%,?,?,25.9µM*
Cc1ccc(NC(=O)CSc2nc3nc(C)c(Cc4ccccc4)c(C)n3n2)cc1,.,-0.4%,-2.1%,.,.
Cc1nn(-c2ccccc2)c(C)c1C(=O)OCC(=O)Nc1ccccc1F,i,0.8%,-3.6%,44.8%,?
Cc1ccc(-c2nc3c4ccccc4n(CC(=O)NCc4ccc(F)cc4)c(=O)n3n2)cc1,i,0.2%,11.8%,8.6%,.
CC(=O)n1cc(N(C(=O)CCl)c2ccc(C)cc2)c2ccccc21,10µM*,?,-10.4%,8.91µM*,-12.0%
O=C1CC(c2cc(Br)ccc2F)c2cc3c(cc2N1)CCC3 (stereo unspecified),4.47µM*,-0.6%,?,?,?
COC(=O)c1ccccc1NC(=O)NCCc1c(C)nn(C)c1C,i,0.2%,0.2%,12.4%,.
CN(C)c1ccc(C(=O)/C=C/c2ccc(Br)cc2)cc1,i,13.9%,-0.2%,.,13.6%
Cc1cc(N2CCCC(C(=O)Nc3ccc4c(c3)CCC4)C2)n2ncnc2n1 (stereo unspecified),i,0.2%,-14.4%,-25.9%,13µM*
COc1ccc(S(=O)(=O)Nc2ccc3ccccc3c2)cc1C,i,3.7%,-14.9%,-8.1%,20.6µM*
COc1ccccc1C(=O)Nc1nc(-c2ccc3c(c2)OCCO3)cs1,i,4.8%,-3.8%,-36.6%,23.1µM*
C[C@H](c1ccccc1)N1C[C@@H](COCc2ccccc2)Oc2cc(N3CC[C@H](O)C3)ccc2S1(=O)=O,?,5.6%,.,-15.7%,.
Cc1ccc(-c2nn3c(C)nnc3s2)cc1NC(=O)c1ccc(-c2ccc(Cl)cc2Cl)o1,.,-0.7%,20.6µM*,8.91µM*,?
CCOC(=O)C1CCCN(S(=O)(=O)c2ccc(S(=O)(=O)N(CC)CC)cc2)C1 (stereo unspecified),i,2.3%,2.0%,.,?
O=C(Nc1ccc(S(=O)(=O)Nc2ccccc2)cc1)c1ccc(CN2CCOCC2)cc1,?,0.3%,-4.5%,?,4.11µM*
Cc1cccc(C(=O)Nc2ccc(-c3nc4cc(C(C)C)ccc4o3)cc2)c1,?,5.3%,1.9%,-36.7%,14.6µM*
CC(C)c1cc(C(=O)N2Cc3ccc(CN4CCN(C)CC4)cc3C2)c(O)cc1O,.,.,.,0.217µM*,.
CC(C)(C)c1ccc(S(=O)(=O)N2CCC(c3nc4ccc(Cl)cc4[nH]3)CC2)cc1,i,4.1%,?,?,16.4µM*
Oc1ccccc1-n1nc2ccc3nonc3c2n1,i,10µM*,0.6%,13.9%,-0.6%
Cc1ccccc1S(=O)(=O)Cc1ccc(C(=O)NC2CCCC2)o1,i,-1.6%,-2.3%,11.2%,?
SMILES,S2 tox,Nrf2 activator,A549 viability,ATXN2 expr inh,Nrf2 block
O=C(Nc1ccc2nc3n(c(=O)c2c1)CCCC3)c1cc([N+](=O)[O-])ccc1F,.,-1.8%,-25.6%,25.1µM*,?
COc1ccccc1NC(=O)C1=C(C)Nc2nc(SCc3ccccc3C)nn2C1CC(C)C (stereo unspecified),i,-0.5%,1.6%,5.4%,-15.9%
COCc1c(C(=O)N2CCN(C3CCCC3)CC2)cnn1-c1nccc(-c2cccs2)n1,i,.,.,.,.
O=C1N[C@@H](Cc2c[nH]c3ccccc23)COC(=O)[C@@H](Cc2ccc(F)cc2)CC/C=C/C[C@@H]1CC(=O)N(CCO)Cc1ccccc1,?,-0.7%,?,?,?
O=C1CCCN2N=C(SCC(=O)Nc3cccc(Cl)c3)SC2=N1,i,2.9%,1.8%,-34.3%,-76.9%
CC1=C(C(=O)O)N2C(=O)[C@@H](NC(=O)[C@H](N)C3=CCC=CC3)[C@H]2SC1,i,.,.,11.2%,.
COc1ccc(S(=O)(=O)N2CCN(Cc3ccccc3)CC2)c(C)c1,i,0.6%,-1.1%,.,-11.8%
CCOc1ccc(CNC(=O)c2cnc3sc(N(CC)CC)nn3c2=O)cc1OC,.,-0.9%,6.8%,.,-28.6%
FC(F)(F)c1cc(-c2ccc(Cl)cc2)nc(NCc2cccnc2)n1,i,3.0%,6.4%[1.84 µM],?,14.6µM*
S=C(NCC1CCCO1)N1CCN(c2nc(-c3ccccc3)cs2)CC1 (stereo unspecified),?,0.1%,-11.4%,-20.4%[11.3 µM],13µM*
COc1cccc(-c2csc(N3CCN(C(=S)Nc4ccccc4)CC3)n2)c1,i,3.8%,-4.6%,-4.6%,-20.0%
CC1Cc2cc(S(=O)(=O)N3CCC(C(=O)Nc4ccccn4)CC3)ccc2N1C(=O)C1CCC1 (stereo unspecified),i,3.1%,-12.1%,-15.2%,14.6µM*
CC(=O)Nc1cc(-c2nn3c(C)nnc3s2)ccc1C,i,0.7%,5.6%,8.2%,12.0%
Cc1ccc(CNc2nc(CN3CCN(C=O)CC3)nc3ccccc23)o1,i,.,.,.,.
O=C(N/N=C/c1cccnc1)c1cccc(NC(=O)c2ccc(Cl)cc2)c1,i,-0.8%,0.1%,-0.7%,18.4µM*
C[C@@H]1[C@@H](Sc2ccccc2)CC(=O)O[C@@H]1c1ccc(-c2ccccc2)cc1,22.4µM*,?,-7.7%,17.8µM*,18.4µM*
CC1(C)CNc2cc(NC(=O)c3cccnc3NCc3ccncc3)ccc21,.,.,.,0.7%,.
COc1ccc(C=Cc2cc(OC)c(OC)c(OC)c2)cc1O,.,.,.,0.3%,.
Cc1ccc(Cl)cc1N1CCN(C(CC(C)C)c2nnnn2CC2CCCO2)CC1 (stereo unspecified),i,0.1%,-4.6%,-3.2%,.
COC(=O)[C@@H]1CCCN1Cc1ccc2c(c1)CN(Cc1ccc3c(c1)CCO3)CCO2,i,.,.,.,.
